Results with a measured potency or affinity are listed apart. Active and inactive are the calls of the source.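 Rule for the calls: active = compounds whose fitted curve of lowered CTGF expression reaches half effect within a set concentration limit; inconclusive = flat moderate drop in CTGF, or unreliable curve fit; inactive = the rest.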
Test: YAP1 overexpression rescue of CTGF inhibition – DLD1 cells, RT-qPCR, cherry-pick, mechanism study for YAP1 pathway inhibitor project, dose response (AID 1053127)
Conditions: DLD1 YAP1-overexpressing, CTGF mRNA qPCR, 24 h; series mostly up to 26 µM

outcome, inactive:
COc1ccc(NC(=O)N2CCCCN3[C@@H](CO)[C@H](c4ccc(-c5ccccc5F)cc4)[C@@H]3C2)cc1
CC(=O)N1CCCCN2[C@@H](CO)[C@H](c3ccc(-c4ccccc4)cc3)[C@@H]2C1
C[C@@H]1CN([C@@H](C)CO)C(=O)c2cccc(NC(=O)c3nc4ccccc4s3)c2O[C@H]1CN(C)C(=O)Nc1ccc2c(c1)OCO2
COc1ccc(NC(=O)N(C)C[C@H]2Oc3c(NC(=O)CCCCCC(=O)Nc4ccccc4N)cccc3C(=O)N([C@H](C)CO)C[C@@H]2C)cc1
COc1ccc2c3c(n(C)c2c1)[C@H](CO)N(S(C)(=O)=O)CC31CCN(C(=O)Nc2cccc(F)c2)CC1
N#C[C@@H]1[C@H](c2ccc(-c3cccc(F)c3)cc2)[C@H](CO)N1C(=O)NC1CCCC1
O=S(=O)(c1ccccc1)N1CCCCN2[C@H](C1)[C@@H](c1ccc(C#CC3CCCC3)cc1)[C@@H]2CO
COc1ccccc1S(=O)(=O)N1CC[C@@H]2[C@H]1c1cc(-c3cccc(C#N)c3)ccc1N(C)[C@H]2CO
C[C@@H]1CN([C@@H](C)CO)C(=O)Cc2cc(NC(=O)C3CCCCC3)ccc2O[C@@H]1CN(C)Cc1ccc(Cl)c(Cl)c1
COc1ccccc1C#Cc1ccc([C@H]2[C@H](CO)N3CCCCN(C(=O)C4CCC4)C[C@@H]23)cc1
COc1ccc([C@H]2C/C=C\C[C@@H](c3ccc4c(c3)OCO4)NC(=O)[C@@H](c3ccccc3)CC(=O)N2)c(OC)c1
C[C@@H]1CN([C@H](C)CO)S(=O)(=O)c2ccc(C#Cc3ccccc3F)cc2O[C@@H]1CN(C)C(=O)Cc1cccnc1
COc1ccc2c3c(n(C)c2c1)[C@@H](CO)N(Cc1ccncc1)CC31CN(C(=O)Nc2cccc(F)c2)C1
COc1ccccc1NC(=O)N1CCCCN2[C@@H](CO)[C@H](c3ccc(-c4cccc(C#N)c4)cc3)[C@@H]2C1
O=C(Nc1ccc2c(c1)[C@H]1C[C@@H](CC(=O)N3CCc4ccccc4C3)O[C@@H](CO)[C@H]1O2)c1ccc2c(c1)OCO2
C[C@@H]1CN([C@H](C)CO)C(=O)c2ccccc2-c2ccccc2CO[C@@H]1CN(C)Cc1ccccc1C(F)(F)F
C[C@H]1CN([C@@H](C)CO)S(=O)(=O)c2ccc(-c3cncnc3)cc2O[C@@H]1CN(C)C(=O)NC1CCCC1
C[C@@H]1CN([C@H](C)CO)C(=O)CCCn2nncc2CO[C@@H]1CN(C)Cc1cccc(C(F)(F)F)c1
C[C@@H]1CN([C@H](C)CO)C(=O)c2ccccc2-c2ccccc2CO[C@@H]1CN(C)Cc1ccc2c(c1)OCCN2C
CC(C)(C)S(=O)N1Cc2cc(C(=O)NCc3ccc4c(c3)OCO4)nc(-c3cccc(-c4cccc(F)c4)c3)c2[C@@H]1CCO (stereo not given in full)
CCS(=O)(=O)Nc1ccc2c(c1)C(=O)N(C)[C@H]1CC[C@H](CC(=O)N3CCN(C)CC3)O[C@H]1CO2
C[C@@H]1CN([C@H](C)CO)C(=O)CCCn2nncc2CO[C@@H]1CN(C)C(=O)c1cc(-c2ccccc2)on1
CN1CCN(C(=O)C[C@@H]2CC[C@H]3[C@@H](COc4ccc(NC(=O)C5CCOCC5)cc4C(=O)N3C)O2)CC1
C[C@@H]1CN([C@H](C)CO)C(=O)c2c(c3ccccc3n2C)-c2ccccc2CO[C@@H]1CN(C)Cc1cccc(C(F)(F)F)c1
Cc1cccc(-c2ccc([C@@H]3[C@@H](CO)N4CCCCN(S(=O)(=O)c5ccccc5F)C[C@@H]34)cc2)c1
C[C@@H]1CN([C@H](C)CO)C(=O)c2cccc(NC(=O)c3nc4ccccc4s3)c2O[C@H]1CN(C)C(=O)Nc1ccc2c(c1)OCO2
CN1C(=O)c2cc(NC(=O)Cc3cccs3)ccc2OC[C@@H]2O[C@@H](CC(=O)NCCc3ccncc3)CC[C@H]21
O=C(Nc1ccc2c(c1)[C@H]1C[C@@H](CC(=O)N3CCc4ccccc4C3)O[C@H](CO)[C@H]1O2)c1ccc2c(c1)OCO2
C[C@H]1CN([C@@H](C)CO)C(=O)c2cccc(NC(=O)c3ccc(-c4nccs4)cc3)c2O[C@@H]1CN(C)C(=O)Nc1ccc(C(F)(F)F)cc1
O=C(CC1CC1)N1CC(=O)N2[C@@H](CO)[C@H](c3ccc(/C=C/c4ccccc4)cc3)[C@@H]2C1

From PubChem BioAssay AID1053127 (Broad Institute, 2014)
